From PubChem BioAssay (NCATS)
Several values for one entry are separate records, joined by “and”; a condition that tells them apart may be missing. Equal values may be shown once. Unmarked numbers belong to inactive results. Results filed as inconclusive are left out. Where a call stands in place of a potency, no number is given. Activity calls are given as the source filed them. Unless noted, the call rests on the fitted dose curve; in most records, active means well fitted curve in the direction sought with a large enough effect; inconclusive means small, poorly fitted or top-dose-only effect, or another doubt; inactive means no such curve, though single readings can be large; an effect the other way counts as inactive or inconclusive.

Legend:
[1] = Cell Viability - BJ (AID 421; calls by dose curve;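 further: potency means the concentration at half of the fitted maximal effect; cells exposed to compound for 40 hours at 37 °C before readout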); conditions: BJ fibroblast viability, qHTS
Outline: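 Cytotoxicity in human BJ foreskin fibroblasts is scored as loss of cellular ATP after a 40-hour exposure, measured by luciferase luminescence. Controls are DMSO and 100 uM tamoxifen.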

[2] = Cell Viability - MRC5 (AID 434; calls by dose curve;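 further: potency means the concentration at half of the fitted maximal effect; cells exposed to compound for 40 hours at 37 °C; potency reflects cytotoxicity seen as loss of intracellular ATP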); conditions: MRC5 lung fibroblast viability, qHTS
Outline: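 ATP luminescence read-out (CellTiter-Glo, 20 min RT) after 40 hr, 37 °C compound exposure of 1500 MRC5 cells/well. Data normalized to DMSO (basal) and 100 uM tamoxifen (100% inhibition); AC50 from standard Hill equation.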

[3] = Cellular Toxicity (caspase-3) HepG2 (AID 654); conditions: HepG2 caspase-3 activation, luminescence; series mostly up to 92.2 µM;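 further: cells exposed to compound for 16 hours before reading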
Outline: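 Caspase 3/7 activation is measured as a luminescence increase (aminoluciferin substrate) after 16 h compound exposure of human hepatocarcinoma HepG2 cells. AC50 values are Hill fits, scaled between DMSO baseline and 100 uM tamoxifen stimulation.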

[4] = Cellular Toxicity (caspase-3) Jurkat (AID 655); conditions: Jurkat caspase-3 activation, luminescence; caspase-3 activation: at 92.2 µM (top of the series), DMSO = 0%, tamoxifen = 100%;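 further: cells exposed to compound for 16 h at 37 °C before reading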; further: potency means the concentration at half of the fitted maximal effect
Outline: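 Jurkat cells (5000/well) in complete medium were treated with compounds for 16 hr at 37 °C, then Caspase-Glo 3/7 luminescence was read after 20 min at room temperature. Data normalized to DMSO (basal) and 100 uM tamoxifen (100%); AC50 from Hill fit.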

[5] = Cellular Toxicity (caspase-3) SHSY5Y (AID 657); conditions: SH-SY5Y caspase-3 activation; series mostly up to 91.7 µM
Outline: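 SH-SY5Y human neuroblastoma cells (1500/well) were treated with compounds for 16 h at 37 °C, then Caspase-Glo 3/7 luminescence was read after 1 h at room temperature. Data normalized to DMSO and 10 uM staurosporine; AC50 from Hill fits.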

[6] = Cellular Toxicity (caspase-3) BJ (AID 658); conditions: BJ fibroblasts, luminescence; Potency: caspase-3 activation; series mostly up to 91.7 µM
Outline: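 qHTS, BJ fibroblasts, 1000 cells/well; 5 hr preincubation, 16 hr compound, 37 °C; Caspase-Glo 3/7 reagent, 1 hr RT; luminescence. DMSO = 0%, 10 uM staurosporine = 100%. Hill-equation AC50.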

[7] = Cellular Toxicity (caspase-3) MRC-5 (AID 659); conditions: MRC-5 cells, luminescence, normalized: DMSO 0%, 10 µM staurosporine 100%; series mostly up to 91.7 µM
Outline: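 MRC-5 fibroblasts, 1500/well; 16 h cpd, 37 °C; Caspase-Glo 3/7, 1 h RT; lumi read. Norm: DMSO = 0%, 10 uM staurosporine = 100%. Hill-fit AC50 from qHTS conc-response.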

[8] = Cellular Toxicity (caspase-3) Mesangial (AID 660); conditions: mesangial cells, normalized: DMSO 0%, 100 µM tamoxifen 100%; series mostly up to 91.7 µM;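 further: combined caspase 3 and 7 activity read by Caspase-Glo luminescence; cells exposed to compound for 16 h before the caspase read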
Outline: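 Caspase 3/7 activation measured by Caspase-Glo 3/7 luminescence (20 min, room temperature) following 16 h exposure of mesangial cells (1000/well); AC50 from Hill-equation fit, normalized to DMSO and 100 uM tamoxifen.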

[9] = Cellular Toxicity (caspase-3) SK-N-SH (AID 661); conditions: SK-N-SH caspase-3 activation, qHTS, DMSO as zero, staurosporine as full; series mostly up to 91.7 µM
Outline: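 Caspase 3/7 activation was read by luminogenic substrate cleavage after 16 hour treatment of SK-N-SH cells. Signal was scaled between DMSO and 10 uM staurosporine, and concentration-response data were fitted with the Hill equation for AC50.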

[10] = Cellular Toxicity (caspase-3) Hek293 (AID 664); conditions: HEK293 caspase-3 activation, DMSO = 0%, 100 µM tamoxifen = 100%; at 92.2 µM (top of the series);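 further: cells exposed to compound for 16 h at 37 °C before readout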
Outline: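 Concentration-response qHTS: caspase 3/7 activation measured by luminescent aminoluciferin substrate cleavage after 16 h compound exposure of Hek 293 cells. AC50 from Hill equation, with DMSO as basal and 100 uM tamoxifen as 100%.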

[11] = Cellular Toxicity (caspase-3) Renal Proximal Tubule (AID 667); conditions: renal proximal tubule cells, primary cells freshly taken from rat; Potency: caspase-3 activation; series mostly up to 91.7 µM;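 further: cells exposed to compound for 16 hours at 37 °C before detection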
Outline: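 Primary rat proximal tubule cells, 1000/well, 5 h plating at 37 °C, then compound 16 h at 37 °C. Caspase-Glo 3/7 reagent, 1 h RT, luminescence. Normalized to DMSO (basal) and 10 uM staurosporine (100%); Hill-fit AC50.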

[12] = MultiTox-Fluor Cytotoxicity Assay - LYMP1-001 - Dead Cells (AID 946); conditions: LYMP1-001 lymphoblastoid cells, dead-cell protease fluorescence; series mostly up to 92.2 µM
Outline: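 Seed 2500 LYMP1-001 cells/well, incubate 5 hr at 37 C; add compound, 16 hr at 37 C; add MultiTox-Fluor reagent, 60 min RT; read dead-cell fluorescence Ex/Em=485/520. Normalize to DMSO and 15 uM tetraoctylammonium bromide.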

[13] = Cell Viability - LYMP1-002 - Assay at 16 hr (AID 948); conditions: LYMP1-002 lymphoblastoid cell viability; series mostly up to 92.2 µM
Outline: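 Human lymphoblastoid cells (LYMP1-002), 2500/well, were preincubated 5 hr at 37 C, then exposed to compounds for 16 hr at 37 C in complete medium. Cellular ATP was read by CellTiter-Glo luminescence after 30 min at room temperature; AC50 from Hill fits.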

[14] = MultiTox-Fluor Cytotoxicity Assay - LYMP1-002 - Live Cells (AID 955); conditions: LYMP1-002 lymphoblastoid live-cell protease fluorescence viability; series mostly up to 46.1 µM
Outline: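 After 16 h compound exposure at 37 C, live LYMP1-002 lymphoblastoid cells (2500/well) were quantified by cleavage of cell-permeant GF-AFC substrate, read at 405/510 nm after 60 min. Concentration-response fitted with Hill equation for AC50.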

[15] = Cell Viability - LYMP1-003 - Assay at 24 hr (AID 963); conditions: LYMP1-003 lymphoblastoid cell viability; series mostly up to 92.2 µM
Outline: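 Concentration-response qHTS: ATP loss measured by CellTiter-Glo luminescence after 24 h compound exposure at 37 C. Cells were LYMP1-003 human lymphoblastoid, 2500 per well. AC50 derived via standard Hill equation modeling.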

[16] = Cell Viability - LYMP2-026 (AID 989); conditions: LYMP2-026 lymphoblastoid cell viability, qHTS; series mostly up to 92.2 µM; further: nearly all actives have a fitted effect of over 50% in size
Outline: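 Cytotoxicity read as ATP-dependent luminescence (CellTiter-Glo, 30 min room temperature) after 24 h compound treatment at 37 C. LYMP2-026 lymphoblastoid line seeded at 2500 cells/well; AC50 derived by standard Hill equation.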

[17] = Cell Viability - LYMP1-002 - Assay at 24 hr (AID 993); conditions: LYMP1-002 lymphoblastoid cells viability; series mostly up to 92.2 µM
Outline: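 qHTS cytotoxicity at 24 h: CellTiter-Glo ATP luminescence in lymphoblastoid line LYMP1-002 incubated with compound at 37 °C. Concentration-response modeled with the Hill equation for AC50; tetraoctylammonium bromide served as positive control.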

[18] = qHTS Assay for Identification of Small Molecule Inducers of Hypoxia Response (AID 2120; active means well fitted curve in the direction sought with a large enough effect in the signal ratio, with a control signal flat, not every such curve was filed as active; the % refers to the signal ratio); conditions: hypoxia response reporter cells, beta-lactamase ratio readout; series mostly up to 104 µM
Outline: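 Reporter induction read as the CCF4 blue/green (460nm/530nm) emission ratio after 2.5 h dye loading at room temperature. ME-180 HRE-beta-lactamase cells received titrated compounds for 17 h at 37 degrees Celsius; AC50 values derived.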

[19] = biological target: Peroxisome proliferator-activated receptor alpha (Homo sapiens) (UniProt Q07869); assay: qHTS assay for small molecule agonists of the peroxisome proliferator-activated receptor alpha (PPARalpha) signaling pathway (AID 651778); conditions: PathHunter PPARalpha complementation, chemiluminescence, 6 h; max response: hits give high values
Chain of Peroxisome proliferator-activated receptor alpha (Homo sapiens) (Q07869 whole entry, looked up, the tested form may be a part): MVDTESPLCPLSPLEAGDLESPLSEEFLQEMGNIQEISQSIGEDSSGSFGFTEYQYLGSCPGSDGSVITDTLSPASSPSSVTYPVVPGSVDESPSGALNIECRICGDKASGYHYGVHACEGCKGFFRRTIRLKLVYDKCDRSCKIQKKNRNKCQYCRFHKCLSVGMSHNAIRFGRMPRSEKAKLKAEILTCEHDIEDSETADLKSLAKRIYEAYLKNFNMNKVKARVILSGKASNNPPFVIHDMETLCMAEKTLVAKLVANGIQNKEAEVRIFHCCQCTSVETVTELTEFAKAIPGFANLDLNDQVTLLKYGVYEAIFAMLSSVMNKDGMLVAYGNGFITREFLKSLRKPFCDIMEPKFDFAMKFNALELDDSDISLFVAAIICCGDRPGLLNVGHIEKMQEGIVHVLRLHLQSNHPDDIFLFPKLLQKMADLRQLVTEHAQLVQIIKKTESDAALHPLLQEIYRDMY
Outline: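 Enzyme-fragment complementation assay in which ligand-bound PPARalpha translocates and forms an active enzyme that generates chemiluminescence. Cells were plated overnight, exposed to compound for 6 hr at 37 C, and then given detection reagent for 60 min at room temperature.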

[20] = qHTS assay for cell viability of the p53RE-bla HCT-116 cell line (AID 743292); conditions: p53RE-bla HCT-116 viability, ATP luminescence, 16 h; series mostly up to 95 µM; further: nearly all actives have a fitted effect of over 55% in size
Outline: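 After plating at 4,000 cells per well and a 5 h rest at 37 C, HCT-116 cells carrying p53RE-bla received test chemicals in DMSO. Sixteen hours later at 37 C, CellTiter-Glo was added and luminescence recorded following 30 min at room temperature.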

SMILES | Potency [1] [µM] | Potency [2] [µM] | Potency [3] | Potency [4] | Potency [5] | Potency [6] | outcome [7] | outcome [8] | outcome [9] | caspase-3 activation [10] [%] | Potency [11] | Potency [12] | Potency [13] | outcome [14] | Potency [15] | Potency [16] | Potency [17] | Potency [18] | max response [19] | Potency [20]
Nc1ccccc1O | > 92 | > 92 | inactive | 25.1 µM (active) | inactive | inactive | inactive | inactive | inactive | 4.27 | inactive | inactive | inactive | inactive | inactive | inactive | inactive | inactive | -1.39% | inactive
c1c[nH]cn1 | > 92 | > 92 | inactive | inactive | inactive | inactive | inactive | inactive | inactive | -0.608 | inactive | inactive | inactive | inactive | inactive | inactive | inactive | inactive | -0.778% | inactive
Cc1ccc2ccc3cccc4ccc1c2c34 | > 92 | > 92 | inactive | inactive | inactive | inactive | inactive | inactive | inactive | 0.114 | inactive | inactive | inactive | inactive | inactive | inactive | inactive | inactive | -2.03% | inactive
O=[N+]([O-])c1ccc(F)cc1F | > 92 | > 92 | inactive | inactive | inactive | inactive | inactive | inactive | inactive | -0.155 | inactive | inactive | inactive | inactive | inactive | inactive | inactive | inactive | -5.98% | inactive
COc1ccc(C(=O)Nc2ccccc2)cc1[N+](=O)[O-] | > 92 | > 92 | inactive | inactive | inactive | inactive | inactive | inactive | inactive | -1.89 | inactive | inactive | inactive | inactive | inactive | inactive | inactive | inactive | -0.106% | inactive
O=C1OC(=O)c2ccccc21 | > 92 | > 92 | inactive |  | inactive | inactive | inactive | inactive | inactive | 1.71 | inactive | inactive | inactive | inactive | inactive | inactive | inactive | inactive | 5.7% | inactive
Brc1cc(Oc2cc(Br)c(Br)c(Br)c2Br)c(Br)c(Br)c1Br | > 92 | > 92 | inactive | inactive | inactive | inactive | inactive | inactive | inactive | 0.395 | inactive | inactive | inactive | inactive | inactive | inactive | inactive | inactive | -7.16% and 0.47% | inactive
